Consider 15 compounds from PubChem BioAssay.

Assay [1] addresses Cell division control protein 42 homolog (Homo sapiens) (UniProt P60953). In words: inhibition of fluorescent GTP binding to constitutively active Cdc42 – biochemical, multiplex bead flow cytometry, Bodipy-FL-GTP, dose response (AID 1333;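 active means fitted half-maximal concentration within the tested dose range, moderate curve steepness, a statistically real signal drop, and little compound fluorescence or tag-binding interference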). On the technique in general: In flow cytometry, cells or beads pass a laser one at a time.
The target is the same in assay [2]. In words: inhibition of fluorescent GTP binding to wildtype Cdc42 – biochemical, multiplex bead flow cytometry, Bodipy-FL-GTP, dose response (AID 1334;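 active means fitted half-maximal concentration within the tested range, moderate curve steepness, significant signal drop, and little compound fluorescence or bead-linkage interference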). Particulars: bead-based flow cytometry, Bodipy-FL-GTP binding to GST-Cdc42; at 100 µM (top of the series) unless noted.
Assay [3] concerns the target GTPase HRas (Homo sapiens) (UniProt P01112). Briefly: Ras wt fluorescent GTP loading blockade – biochemical, wildtype, multiplex bead flow cytometry, dose response (AID 1335;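 active means fitted half-maximal concentration within 10 nM to 100 µM, steepness 0.5 to 2, significant signal drop, low assay interference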). Particulars: bead-based flow cytometry, Bodipy-GTP binding to GST-Ras; at 100 µM (top of the series) unless noted.
Assay [4] has as its system Ras-related protein Rab-7a (dog), GTP binding. Briefly: blockers of fluorescent GTP binding to Rab7 – biochemical, wildtype, multiplex bead flow cytometry, dose response (AID 1336).
Assay [5] deals with Ras-related C3 botulinum toxin substrate 1 (Homo sapiens) (UniProt P63000). Briefly: inhibition of wildtype Rac1 nucleotide loading – biochemical, multiplex bead flow cytometry, dose response (AID 1340;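 active means dose curve with midpoint inside tested range, moderate steepness, plateau gap beyond fit error, low compound glow and bead-link interference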). Particulars: GST-Rac1 beads, Bodipy-FL-GTP binding; at 100 µM (top of the series) unless noted.
The target of assay [6] is GTPase HRas (Homo sapiens) (UniProt P01112). In words: blockade of GTP loading onto mutant Ras – biochemical, activated mutant, multiplex bead flow cytometry, dose response (AID 1341;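 active means dose-response curve with midpoint inside the tested range, moderate steepness, significant amplitude and little compound fluorescence or bead-attachment interference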;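 further: GST-tagged constitutively activated Ras mutant immobilized on beads and multiplexed with other GTPases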).
GTPase HRas (Homo sapiens), sequence (P01112 whole entry, looked up): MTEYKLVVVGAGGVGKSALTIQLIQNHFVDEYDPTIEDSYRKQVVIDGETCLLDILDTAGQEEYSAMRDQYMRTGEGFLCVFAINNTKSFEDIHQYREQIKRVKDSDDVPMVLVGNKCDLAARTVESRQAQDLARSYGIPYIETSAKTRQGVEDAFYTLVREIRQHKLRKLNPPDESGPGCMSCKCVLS

For part of these data: Entries with a potency or affinity are not part of this list. The source made the active and inactive calls. Unless noted, how the calls were made is not given here.

Cell division control protein 42 homolog (Homo sapiens), sequence (P60953 whole entry, looked up): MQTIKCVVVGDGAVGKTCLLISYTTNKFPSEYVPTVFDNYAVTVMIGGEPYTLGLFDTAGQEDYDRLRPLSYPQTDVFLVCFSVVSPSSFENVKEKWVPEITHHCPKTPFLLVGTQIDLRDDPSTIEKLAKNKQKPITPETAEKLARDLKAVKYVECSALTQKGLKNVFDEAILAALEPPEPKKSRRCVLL

Take `O=S(=O)(Nc1ncn[nH]1)c1ccc2ccccc2c1`: the call in assay [1], in assay [4] and in assay [6] was inactive. Moreover, the fluorescence, percent of control (lower = inhibition) in assay [2] came out at 62.3%. The GTP binding, percent of control in assay [3] is 70.5%. In assay [5], the GTP binding signal, raw median fluorescence (lower = inhibition) (MCF (arbitrary fluorescence units)) came out at 224.

For the compound `COc1cc2nc(/C=C/c3ccc(N(C)C)cc3)sc2cc1SC`, the result in assay [1], in assay [4] and in assay [6] was inactive. For the same compound, the fluorescence, percent of control (lower = inhibition) in assay [2] was determined as 121%. In assay [3], the GTP binding, percent of control came to 122%. Besides, the GTP binding signal, raw median fluorescence (lower = inhibition) (MCF (arbitrary fluorescence units)) in assay [5] turned out to be 238.

Regarding `Cc1ccccc1NC(=O)CN1C(=O)S/C(=C\c2ccc(-c3cc(C(=O)O)ccc3C)o2)C1=O`, the outcome in assay [1], in assay [4] and in assay [6] was inactive. Besides, in assay [2], the fluorescence, percent of control (lower = inhibition) was 30.5%. In assay [3], this compound came in with a GTP binding, percent of control of 77.4%. Also, in assay [5], the GTP binding signal, raw median fluorescence (lower = inhibition) (MCF (arbitrary fluorescence units)) was found to be 258.

Take `CC(C)[C@H](NC(=O)c1ccccc1)C(=O)OCC(=O)NCCc1ccc(F)cc1`: the outcome in assay [1], in assay [4] and in assay [6] was inactive. Moreover, the fluorescence, percent of control (lower = inhibition) in assay [2] was determined as 50.5%. The compound also registered a GTP binding, percent of control in assay [3] of 66.5%. The same compound had a GTP binding signal, raw median fluorescence (lower = inhibition) (MCF (arbitrary fluorescence units)) in assay [5] of 209.

Take `COc1cccc(CNCc2ccc(C(=O)O)s2)c1`: the compound was classed as inactive in assay [1], in assay [4] and in assay [6]. In assay [2], the fluorescence, percent of control (lower = inhibition) was determined as 61.9%. The GTP binding, percent of control in assay [3] is 84.8%. For the same compound, the GTP binding signal, raw median fluorescence (lower = inhibition) (MCF (arbitrary fluorescence units)) in assay [5] was 32.9.

For the compound `Cc1ccc(C(C)C)c(OCc2ccccc2C(=O)O)c1`, the compound was classed as inactive in assay [1], in assay [4] and in assay [6]. Also, the fluorescence, percent of control (lower = inhibition) in assay [2] amounted to 73.5%. Also, the GTP binding, percent of control in assay [3] amounted to 87%. This compound also registered a GTP binding signal, raw median fluorescence (lower = inhibition) (MCF (arbitrary fluorescence units)) in assay [5] of 48.6.

For the compound `COc1cc(C(=S)NC2CCCCC2)ccc1O`, the compound was called inactive in assay [1], in assay [4] and in assay [6]. Besides, in assay [2], the fluorescence, percent of control (lower = inhibition) was 46.9%. Also, the GTP binding, percent of control in assay [3] stood at 62.4%. In addition, the GTP binding signal, raw median fluorescence (lower = inhibition) (MCF (arbitrary fluorescence units)) in assay [5] worked out at 209.

On to `COc1ccc(/C=C2\CCCC3C2=NN(C(=O)c2scnc2C)C3c2ccc(OC)c(OC)c2)cc1OC` (stereo not given), for which the compound was called inactive in assay [1], in assay [4] and in assay [6]. The fluorescence, percent of control (lower = inhibition) in assay [2] amounted to 76.7%. The GTP binding, percent of control in assay [3] was 122%. Moreover, in assay [5], the GTP binding signal, raw median fluorescence (lower = inhibition) (MCF (arbitrary fluorescence units)) amounted to 138.

Regarding `COc1ccc(NC(=O)CSc2ccc3nnc(-c4cccnc4)n3n2)c(OC)c1`, the result in assay [1], in assay [4] and in assay [6] was inactive. Also, in assay [2], the fluorescence, percent of control (lower = inhibition) is 37.4%. Further, the GTP binding, percent of control in assay [3] turned out to be 72.3%. The compound further yielded a GTP binding signal, raw median fluorescence (lower = inhibition) (MCF (arbitrary fluorescence units)) in assay [5] of 165.

Regarding `COC(CNC(=O)C1CCCN1C(=O)OCc1ccccc1)OC` (stereo not given), the result in assay [1], in assay [4] and in assay [6] was inactive. In addition, the fluorescence, percent of control (lower = inhibition) in assay [2] came to 46.2%. In addition, the GTP binding, percent of control in assay [3] amounted to 90.5%. The same compound had a GTP binding signal, raw median fluorescence (lower = inhibition) (MCF (arbitrary fluorescence units)) in assay [5] of 333.

On to `Cc1cccc(OCCSc2nc3ccccc3n2CC(=O)O)c1C`, for which the compound was called inactive in assay [1], in assay [4] and in assay [6]. Besides, the fluorescence, percent of control (lower = inhibition) in assay [2] was found to be 58.6%. The compound also registered a GTP binding, percent of control in assay [3] of 87.7%. The compound also displayed a GTP binding signal, raw median fluorescence (lower = inhibition) (MCF (arbitrary fluorescence units)) in assay [5] of 30.5.

Consider `CCOc1ccc(CCNc2ccc3nnc(-c4ccccc4)n3n2)cc1OCC`, for which the result in assay [1], in assay [4] and in assay [6] was inactive. The fluorescence, percent of control (lower = inhibition) in assay [2] stood at 40.9%. Moreover, in assay [3], the GTP binding, percent of control turned out to be 54.2%. This compound showed a GTP binding signal, raw median fluorescence (lower = inhibition) (MCF (arbitrary fluorescence units)) in assay [5] of 141.

With `O=c1nc2c(O)cccn2c2c1c(=O)[nH]c1ccccc12`, the result in assay [1], in assay [4] and in assay [6] was inactive. Also, the fluorescence, percent of control (lower = inhibition) in assay [2] is 33.4%. For the same compound, the GTP binding, percent of control in assay [3] was found to be 44.6%. The same compound registered a GTP binding signal, raw median fluorescence (lower = inhibition) (MCF (arbitrary fluorescence units)) in assay [5] of 93.

Turning to `O=S(=O)(Cc1ccccc1)c1ccccc1-c1nnc(-c2ccccc2)o1`, the result in assay [1], in assay [4] and in assay [6] was inactive. In addition, the fluorescence, percent of control (lower = inhibition) in assay [2] is 89.9%. The GTP binding, percent of control in assay [3] stood at 166%. The compound also showed a GTP binding signal, raw median fluorescence (lower = inhibition) (MCF (arbitrary fluorescence units)) in assay [5] of 188.

Turning to `NC1=NC(=O)/C(=C\c2ccc(O)c([N+](=O)[O-])c2)S1`, the compound was classed as inactive in assay [1], in assay [4] and in assay [6]. The fluorescence, percent of control (lower = inhibition) in assay [2] came out at 26.8%. This compound gave a GTP binding, percent of control in assay [3] of 58.3%. In assay [5], this compound registered a GTP binding signal, raw median fluorescence (lower = inhibition) (MCF (arbitrary fluorescence units)) of 116.
